Holding throughout (assay): NCI-60 one-dose screen, 48 h (100 = growth as untreated, 0 = no growth, -100 = all killed)
One assay deals with BT-549 breast. To be noted: 10 µM.
Another assay concerns MDA-MB-435 melanoma. The settings on record: 10 µM.
The test system of another assay is SW-620 colon. To be noted: 10 µM.
The test system of the next assay is MCF7 breast. To be noted: 10 µM unless noted.
For a further assay, the system named is HCT-116 colon. To be noted: 10 µM.
The test system of a further assay is HCC-2998 colon. The settings on record: 10 µM.
A further assay deals with KM12 colon. To be noted: 10 µM.

Compounds without any hit were thinned out: in the full panel of roughly 83,000, 20% have a hit.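 Growth was measured after 48 h exposure to one concentration of compound in 96-well plates. Values under 10 count as active.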 A number with no mark means an inactive call. The source made the active and inactive calls.

The values that follow come from PubChem BioAssay (NCI).

In the case of `COc1cc(OC)c2ccc(=O)oc2c1`, the growth is 111% in the assay on BT-549 breast; 107% in the assay on MDA-MB-435 melanoma; 101% with SW-620 colon; 100% with MCF7 breast; 109% in the assay on HCT-116 colon; 94.8% in the assay with HCC-2998 colon. For the same molecule, in the assay with KM12 colon, the growth was 98.9%.

Consider `CN(C)c1nc2c([nH]1)c(=O)n(C)c(=O)n2C`, for which the growth is 103% in the assay with BT-549 breast; 111% with MDA-MB-435 melanoma; 102% in the assay with SW-620 colon; 106% in the assay with MCF7 breast; 97% in the assay on HCT-116 colon; 89.8% with HCC-2998 colon. For the same molecule, in the assay on KM12 colon, the growth is 109%.

`CC(=O)Nc1cccc(Cl)c1C`: the growth in the assay on MDA-MB-435 melanoma is 94.8%; in the assay on SW-620 colon, 101%; in the assay on MCF7 breast, 105%; in the assay with HCT-116 colon, 103%; in the assay on HCC-2998 colon, 107%; with KM12 colon, 98.9%.

Regarding `COC(=O)c1ccc(NC(=O)CCl)cc1`, the growth is 67.9% in the assay with BT-549 breast; 73.8% with MDA-MB-435 melanoma; 76.6% in the assay with SW-620 colon; 58.3% in the assay on MCF7 breast; 70% in the assay with HCT-116 colon; 113% in the assay with HCC-2998 colon. Further, the growth with KM12 colon is 83.6%.

Consider `COc1ccc(C2OC(N)=C(O)C2=O)cc1OC` (stereo not drawn), for which the growth is 110% in the assay on MDA-MB-435 melanoma; 103% with SW-620 colon; 93.8% in the assay on MCF7 breast; 99.7% with HCT-116 colon; 107% in the assay with HCC-2998 colon; 109% in the assay with KM12 colon.

As to `O=C(O)C(Cc1ccccc1)C(=O)O`, the growth with MDA-MB-435 melanoma is 111%; in the assay with SW-620 colon, 105%; with MCF7 breast, 99.8%; in the assay on HCT-116 colon, 96.8%; in the assay on HCC-2998 colon, 106%; in the assay on KM12 colon it was 107%.

Regarding `C=CCNc1nnc(C)s1`, the growth in the assay with BT-549 breast was 122%; with MDA-MB-435 melanoma it was 124%; with SW-620 colon, 107%; in the assay with MCF7 breast, 102%; in the assay with HCT-116 colon, 104%; with HCC-2998 colon it was 112%. Besides, the growth in the assay on KM12 colon was 101%.

Turning to `CSc1[nH]c(=O)ncc1F`, the growth in the assay on BT-549 breast is 94.1%; in the assay on MDA-MB-435 melanoma it was 102%; with SW-620 colon, 102%; in the assay with MCF7 breast it was 96%; in the assay on HCT-116 colon, 98.3%; in the assay with HCC-2998 colon it was 96.8%. The growth with KM12 colon was 104%.

With `Cc1cc(=O)[nH]c(NN=C2CCCC2)n1`, the growth in the assay on BT-549 breast is 122%; with MDA-MB-435 melanoma it was 110%; in the assay with SW-620 colon, 111%; in the assay with MCF7 breast, 104%; in the assay with HCT-116 colon it was 107%; in the assay with KM12 colon, 110%.

Turning to `O=C1OC[C@H]2[C@H](c3ccc(O)c(O)c3)c3cc(O)c(O)cc3C[C@H]12`, the growth was 134% in the assay with BT-549 breast; 121% with MDA-MB-435 melanoma; 107% in the assay with SW-620 colon; 121% in the assay on MCF7 breast; 103% in the assay on HCT-116 colon; 112% in the assay with KM12 colon.

Turning to `O=C(/C=C\c1ccc(O)cc1)c1ccccc1`, the growth in the assay on BT-549 breast is 37.4%; in the assay with MDA-MB-435 melanoma it was 95%; in the assay with SW-620 colon it was 101%; in the assay with MCF7 breast, 80.8%; in the assay on HCT-116 colon, 78.2%; with HCC-2998 colon, 112%. In addition, the growth in the assay on KM12 colon was 71%.

Turning to `NC(=S)CN1CCOCC1`, the growth in the assay with MDA-MB-435 melanoma was 111%; with SW-620 colon, 103%; in the assay with HCT-116 colon, 109%; with HCC-2998 colon, 102%; in the assay on KM12 colon, 102%.

Take `Cc1ccc(C)n1-c1ccsc1C(=O)NNC(=O)C(Cl)Cl`: the growth is 98.4% in the assay with MDA-MB-435 melanoma; 102% in the assay on SW-620 colon; 96.9% with MCF7 breast; 105% with HCT-116 colon; 105% in the assay with HCC-2998 colon; 101% in the assay on KM12 colon.

Take `CCOC(=O)C1OC1c1ccccc1` (stereo not drawn): the growth in the assay with BT-549 breast was 102%; in the assay with MDA-MB-435 melanoma, 107%; in the assay on SW-620 colon, 107%; in the assay on MCF7 breast, 96%; in the assay with HCT-116 colon it was 98.6%; with HCC-2998 colon, 108%. For the same molecule, the growth in the assay with KM12 colon is 100%.

`NC(=O)N/N=C\c1ccco1`: the growth was 118% in the assay on MDA-MB-435 melanoma; 107% in the assay on SW-620 colon; 101% in the assay on HCT-116 colon; 99.3% with HCC-2998 colon; 113% with KM12 colon.

For the molecule `Cc1ncc(C#N)c(N)n1`, the growth with BT-549 breast is 94.4%; in the assay on MDA-MB-435 melanoma, 90.2%; in the assay with SW-620 colon, 99.9%; in the assay on MCF7 breast it was 99.7%; in the assay with HCT-116 colon, 96.7%; with HCC-2998 colon, 102%. Further, the growth with KM12 colon was 104%.

On to `Cc1cc2nc(CC(=O)c3cccc([N+](=O)[O-])c3)c(=O)[nH]c2cc1C`, for which the growth is 87% in the assay with BT-549 breast; 93.9% with MDA-MB-435 melanoma; 93.7% in the assay on SW-620 colon; 74.8% in the assay on MCF7 breast; 54.8% in the assay with HCT-116 colon; 89.9% in the assay on HCC-2998 colon. Moreover, in the assay on KM12 colon, the growth was 86.6%.

With `c1cc2cccc3c4cccc5cccc(c(c1)c23)c54`, the growth was 104% in the assay with BT-549 breast; 111% with MDA-MB-435 melanoma; 108% in the assay on SW-620 colon; 84% in the assay on MCF7 breast; 103% with HCT-116 colon; 96.7% in the assay on HCC-2998 colon. Moreover, the growth in the assay with KM12 colon is 104%.

As to `NC(CSC(c1ccccc1)(c1ccccc1)c1ccccc1)C(=O)O` (stereo not drawn), the growth in the assay on BT-549 breast was 47.4%; in the assay on MDA-MB-435 melanoma, -66.6% (active); in the assay with SW-620 colon it was 24.8%; with MCF7 breast it was 2.58% (active); with HCT-116 colon, 19.9%; in the assay with HCC-2998 colon it was 15.9%. In addition, the growth in the assay on KM12 colon is 22.5%.

`Nc1ccc(NC(=O)c2cccc(N)c2)cc1`: the growth with BT-549 breast is 93.3%; in the assay with MDA-MB-435 melanoma, 104%; in the assay on SW-620 colon, 102%; with MCF7 breast it was 105%; in the assay with HCT-116 colon it was 94.4%; with HCC-2998 colon it was 107%. Besides, the growth in the assay with KM12 colon is 103%.

Consider `Nc1ccccc1C(=O)Nc1ccc(Cl)cc1Cl`, for which the growth is 99.2% with BT-549 breast; 107% with MDA-MB-435 melanoma; 85.9% in the assay with SW-620 colon; 65.5% in the assay on MCF7 breast; 59.9% in the assay with HCT-116 colon; 103% in the assay with HCC-2998 colon. In addition, the growth in the assay with KM12 colon is 91%.

Consider `CCCCNC(=O)C(=O)NCCCC`, for which the growth in the assay with MDA-MB-435 melanoma is 104%; in the assay with SW-620 colon, 104%; in the assay on MCF7 breast it was 94.1%; with HCT-116 colon, 104%; in the assay on HCC-2998 colon it was 114%; in the assay with KM12 colon, 102%.
